Reference: PubChem BioAssay (Tox21)
Where “and” joins values, the source holds several entries; their conditions need not be identical. Identical values can stand only once. The source holds several records for some structures; these can differ, active in one and inactive in another. Calls of active or inactive are those of the source. The call rests on the fitted dose curve.

experiment: qHTS assay to identify small molecule agonists of the estrogen related receptor (ERR) signaling pathway from Tox21 library (AID 1224849); details: ERR reporter cell line, ONE-Glo luciferase, 18 h; at 42.5 µM (top of the series); further: nearly all actives have a fitted effect of over 15% in size
Excerpt: National Center for Advancing Translational Sciences [NCATS]
NIH Chemical Genomics Center [NCGC]
U.S. Environmental Protection Agency [EPA]
National Institutes of Environmental Health Sciences [NIEHS]
National Toxicology Program [NTP]
Estrogen related receptors (ERRs), the first orphan nuclear receptors discovered, play an important role in the control of cellular energy metabolism. ERRs are required for high-energy production in response to the environmental challenges. ERR-alpha was also identified as an adverse marker for breast cancer progression; ERR-alpha-positive tumors have a poor prognosis. To screen and to identify environmental compounds that perturb the ERR signaling pathways could provide valuable information for potential therapeutic or preventive measures in the treatment of metabolic disease. For identifying ERR agonists, ERR cell line (provided by NTP) has been used to screen Tox21 10K library.
The ERR cells were dispensed at 2,000 cells/5 ul/well in 1536-well white plates using a Multidrop dispenser. After the assay plates were incubated at a 37 C/5% CO2 incubator for 6 hours, 23 nL of compounds dissolved in DMSO, positive and negative controls or DMSO only was transferred to the assay plate by a pin tool. The plates were incubated at 37 C for 18 hours. 4 ul/well of One-Glo reagent was added into the assay plates using a Flying Reagent Dispenser. After 30-minute incubation at room temperature, the luminescence intensity in the plates was measured using a ViewLux plate reader.
On the % scale 0 is the no-effect control and ±100 the full control effect.

| Compound | activity change, positive = activation |
| --- | --- |
| C[C@]12C/C(=C/O)C(=O)C[C@@H]1CC[C@@H]1[C@@H]2CC[C@@]2(C)[C@H]1CC[C@]2(C)O | -37.2% (inactive) |

same assay, conditions: ERR reporter cell line, ONE-Glo luciferase, 18 h; at 92.4 µM (top of the series)

| Compound | activity change, positive = activation |
| --- | --- |
| C[C@]12C/C(=C/O)C(=O)C[C@@H]1CC[C@@H]1[C@@H]2CC[C@@]2(C)[C@H]1CC[C@]2(C)O | -61.4% (inactive) |

same assay, conditions: ERR reporter cell line, ONE-Glo luciferase, 18 h; at 92.4 µM (top of the series) unless noted

| Compound | activity change, positive = activation |
| --- | --- |
| CNC(=O)O/N=C(\C)C(C)S(C)(=O)=O (stereo not given) | 7.13% [at 872 µM] (inactive) |
| CC(=O)[O][Sn]([c]1ccccc1)([c]1ccccc1)[c]1ccccc1 | -74% (inactive) |
| O=C1C(Cl)=C(Cl)C(=O)C(Cl)=C1Cl | -23.7% (inactive) and -49% (inactive) |
| c1ccc(N=NNc2ccccc2)cc1 | 51.9% (active) and 0.0484% (inactive) |
| CN1CCc2cc3c(cc2C1O)OCO3 (stereo not given) | 0.659% (inactive) |
| CCCCN(CCCC)C(=S)[S-].CCCCN(CCCC)C(=S)[S-].[Ni+2] | -0.422% [at 42.5 µM] (inactive) |
| Oc1ccc2[nH]cc(CCCCN3CC=C(c4ccccc4)CC3)c2c1 | -32.1% [at 42.5 µM] (inactive) |
| Cc1cc(C2CC2)nc(Nc2ccccc2)n1 | 13.7% (active) |
| CN=C=O | 0.484% (inactive) |
| Oc1cc(Cl)c(Cl)c(Cl)c1Cl | -60.7% (inactive) |
| CCC(OC(C)=O)C(CC(C)NC)(c1ccccc1)c1ccccc1 (stereo not given) | -58.4% (inactive) |
| Cc1ccccc1OP(=O)(Oc1ccccc1C)Oc1ccccc1C | -4.53% (inactive) |
| Nc1ccc(N=Nc2ccccc2)cc1 | 69.2% (active) |
| CC1(C)C(C=C(Cl)Cl)C1C(=O)OC(C#N)c1ccc(F)c(Oc2ccccc2)c1 (stereo not given) | -26.4% (inactive) |
| COP(=S)(OC)Oc1nc(Cl)c(Cl)cc1Cl | -11.3% (inactive) |
| CCCCN(CCCC)C(=S)S | -4.56% (inactive) |
| BrCC(Br)(Br)Br | 15.6% (inactive) |
| CN1CCc2cc(Cl)c(O)cc2[C@H]2c3ccccc3CC[C@@H]21 | 0.522% [at 42.5 µM] (inactive) |
| C[C@@H]1CC2=CC(=O)CC[C@@H]2[C@H]2CC[C@@]3(C)[C@@H](CC[C@]3(C)O)[C@@H]21 | -28.8% [at 42.5 µM] (inactive) |

| Compound | activity change, positive = activation |
| --- | --- |
| CCOP(=S)(OCC)SC(CCl)N1C(=O)c2ccccc2C1=O (stereo not given) | -14.9% (inactive) |
| CCC1COC(Cn2cncn2)(c2ccc(Cl)cc2Cl)O1 (stereo not given) | -57.5% (inactive) |
| N#Cc1c[nH]cc1-c1cccc2c1OC(F)(F)O2 | -48.5% (inactive) |
| O=[N+]([O-])c1ccc(Cl)c(Cl)c1Cl | -11% (inactive) |
| Clc1ccc(C(c2ccc(Cl)cc2)C(Cl)Cl)cc1 | -36.3% (inactive) and -43.8% (inactive) |
| O=C1C2(Cl)C3(Cl)C4(Cl)C(Cl)(Cl)C5(Cl)C3(Cl)C1(Cl)C5(Cl)C24Cl (stereo not given) | -74.4% (inactive) and -66.3% (inactive) |
| COc1cnc(OC)n2nc(NS(=O)(=O)c3c(OCC(F)F)cccc3C(F)(F)F)nc12 | 0.129% (inactive) |
| CCOP(=S)(OCC)Oc1cc(C)nc(N(CC)CC)n1 | -21.1% (inactive) |
| CCOP(=S)(NC(C)C)Oc1ccccc1C(=O)OC(C)C (stereo not given) | -39.6% (inactive) |
| ClSC(Cl)(Cl)Cl | 1.32% (inactive) |
| ClC1=C(Cl)[C@]2(Cl)[C@@H]3[C@H]4C[C@H]([C@@H]5O[C@H]45)[C@@H]3[C@@]1(Cl)C2(Cl)Cl | -25% (inactive) |
| O=C(CCCCl)c1ccc(F)cc1 | 7.87% [at 42.5 µM] (inactive) |
| COP(=S)(OC)Oc1ccc([N+](=O)[O-])c(C)c1 | -19.2% (inactive) |
| Cc1cnc2c(C(=O)O)c(Cl)ccc2c1 | -0.863% (inactive) |
| CCOP(=O)(OCC)Oc1cc(C)nc(C(C)C)n1 | -6.77% (inactive) |
| COC(=O)/C=C(\C)OP(=O)(OC)OC | -31.3% (inactive) |
| CC(C)=CC1C(C(=O)OC(C#N)c2cccc(Oc3ccccc3)c2)C1(C)C (stereo not given) | -9.74% (inactive) |
| C[C@H]1[C@H](c2ccc(Cl)cc2)SC(=O)N1C(=O)NC1CCCCC1 | -41.4% (inactive) |
| CCN(CC)CCN1C(=O)CN=C(c2ccccc2F)c2cc(Cl)ccc21 | -10.4% [at 42.5 µM] (inactive) |
